# Source: PubChem BioAssay AID1159580 (chemical genetic matrix, 2015)
# Out of some 5,500 compounds screened, about 2,000 (36%) were called active. About 18% were inconclusive and are not listed. Some of the results follow. Unmarked numbers belong to inactive results. Rule as the data show it: active = normalized growth mostly below about 0.91 (no sharp cut-off); inconclusive = no clear call, values can overlap the other calls; inactive = mostly above about 0.92.
# Experiment: chemical genetic growth profiling, strain panel (AID 1159580);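 also: tested at 20 µM; growth read once vehicle control cultures reached saturation at 30 °C; 1 = growth at the plate median or of vehicle wells; lower values mean less growth of the strain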
# Conditions: growth OD
# [1] = S. cerevisiae deletion strains, locus YAL013W, strain DEP1, active compounds read low
# [2] = S. cerevisiae deletion strains, locus YBR229C, strain ROT2, active compounds read low
# [3] = S. cerevisiae deletion strains, locus YDL101C, strain DUN1, active compounds read low
# [4] = S. cerevisiae deletion strains, locus YDL134C, strain PPH21, active compounds read low
# [5] = S. cerevisiae deletion strains, locus YDR150W, strain NUM1, active compounds read low
# [6] = S. cerevisiae deletion strains, locus YEL061C, strain CIN8, active compounds read low
# [7] = S. cerevisiae deletion strains, locus YGR078C, strain PAC10, active compounds read low
# [8] = S. cerevisiae deletion strains, locus YHR030C, strain SLT2, active compounds read low
# [9] = S. cerevisiae deletion strains, locus YJR043C, strain POL32, active compounds read low
# [10] = S. cerevisiae deletion strains, locus YJR075W, strain HOC1, active compounds read low
# [11] = S. cerevisiae deletion strains, locus YLR039C, strain RIC1, active compounds read low
# [12] = S. cerevisiae deletion strains, locus YLR262C, strain YPT6, active compounds read low
# [13] = S. cerevisiae deletion strains, locus YMR263W, strain SAP30, active compounds read low
# [14] = S. cerevisiae deletion strains, locus YMR307W, strain GAS1, active compounds read low
# [15] = S. cerevisiae deletion strains, locus YNL153C, strain GIM3, active compounds read low
# [16] = S. cerevisiae deletion strains, locus YNL322C, strain KRE1, active compounds read low
# [17] = S. cerevisiae deletion strains, locus YPL055C, strain LGE1, active compounds read low
# [18] = S. cerevisiae deletion strains, locus YPL241C, strain CIN2, active compounds read low
structure (smiles),measurement,setting,value
COc1cc(C2Nc3cccc4cccc(c34)N2)cc(OC)c1OC,normalized growth,[1],0.962
same,normalized growth,[2],1.01
same,normalized growth,"S. cerevisiae deletion strains, locus YCL061C, strain MRC1, active compounds read low",1.02
same,normalized growth,[3],1.05
same,normalized growth,[4],0.985
same,normalized growth,[5],1.04
same,normalized growth,[6],0.925
same,normalized growth,[7],1.02
same,normalized growth,[8],0.729
same,normalized growth,"S. cerevisiae deletion strains, locus YHR087W, strain rtc3, active compounds read low",1.01
same,normalized growth,"S. cerevisiae deletion strains, locus YJL187C, strain SWE1, active compounds read low",0.992
same,normalized growth,[9],1.01
same,normalized growth,[10],1.07
same,normalized growth,[11],0.751 (active)
same,normalized growth,"S. cerevisiae deletion strains, locus YLR058C, strain SHM2 (second series), active compounds read low",1
same,normalized growth,"S. cerevisiae deletion strains, locus YLR085C, strain ARP6, active compounds read low",0.881
same,normalized growth,[12],0.808 (active)
same,normalized growth,"S. cerevisiae deletion strains, locus YML094W, strain GIM5, active compounds read low",0.883
same,normalized growth,"S. cerevisiae deletion strains, locus YMR219W, strain ESC1, active compounds read low",1
same,normalized growth,[13],0.996
same,normalized growth,[14],0.661 (active)
same,normalized growth,[15],1.02
same,normalized growth,"S. cerevisiae deletion strains, locus YNL298W, strain CLA4 (second series), active compounds read low",0.877
same,normalized growth,[16],1
same,normalized growth,"S. cerevisiae deletion strains, locus YNR030W, strain Alg12, active compounds read low",0.736 (active)
same,normalized growth,[17],0.945
same,normalized growth,[18],0.403 (active)
same,normalized growth,"S. cerevisiae deletion strains, locus YPR135W, strain CTF4, active compounds read low",0.952
COc1cc2cccc(OC)c(=O)c2c(OC)c1OC,normalized growth,[1],1.01
same,normalized growth,"S. cerevisiae deletion strains, locus YBR021W, strain FUR4, active compounds read low",0.994
same,normalized growth,[2],1.01
same,normalized growth,"S. cerevisiae deletion strains, locus YCL029C, strain bik1, active compounds read low",1.02
same,normalized growth,"S. cerevisiae deletion strains, locus YDL035C, strain GPR1, active compounds read low",1.02
same,normalized growth,"S. cerevisiae deletion strains, locus YDL074C, strain BRE1, active compounds read low",1
same,normalized growth,[3],1.01
same,normalized growth,[4],1.01
same,normalized growth,"S. cerevisiae deletion strains, locus YDL185W, strain tfp1, active compounds read low",1.01
same,normalized growth,"S. cerevisiae deletion strains, locus YDL192W, strain arf1, active compounds read low",1.03
same,normalized growth,"S. cerevisiae deletion strains, locus YDR101C, strain arx1, active compounds read low",0.991
same,normalized growth,[5],1.02
same,normalized growth,"S. cerevisiae deletion strains, locus YDR162C, strain NBP2, active compounds read low",1.02
same,normalized growth,"S. cerevisiae deletion strains, locus YDR318W, strain mcm21, active compounds read low",1.03
same,normalized growth,"S. cerevisiae deletion strains, locus YDR388W, active compounds read low",1.01
same,normalized growth,"S. cerevisiae deletion strains, locus YDR502C, strain sam2, active compounds read low",0.989
same,normalized growth,[6],1.01
same,normalized growth,"S. cerevisiae deletion strains, locus YER110C, active compounds read low",1.02
same,normalized growth,"S. cerevisiae deletion strains, locus YER155C, strain BEM2, active compounds read low",1
same,normalized growth,"S. cerevisiae deletion strains, locus YER167W, strain BCK2, active compounds read low",1.03
same,normalized growth,"S. cerevisiae deletion strains, locus YGL078C, strain dbp3, active compounds read low",1
same,normalized growth,"S. cerevisiae deletion strains, locus YGL086W, strain mad1, active compounds read low",1.03
same,normalized growth,"S. cerevisiae deletion strains, locus YGL248W, strain PDE1, active compounds read low",1.01
same,normalized growth,[7],0.998
same,normalized growth,"S. cerevisiae deletion strains, locus YGR135W, strain pre9, active compounds read low",0.982
same,normalized growth,"S. cerevisiae deletion strains, locus YGR229C, strain SMI1, active compounds read low",0.994
same,normalized growth,"S. cerevisiae deletion strains, locus YGR252W, strain gcn5, active compounds read low",0.988
same,normalized growth,[8],1.01
same,normalized growth,"S. cerevisiae deletion strains, locus YHR079C, strain IRE1 (second series), active compounds read low",1
same,normalized growth,"S. cerevisiae deletion strains, locus YHR094C, strain hxt1, active compounds read low",1.01
same,normalized growth,"S. cerevisiae deletion strains, locus YHR129C, strain ARP1, active compounds read low",1
same,normalized growth,"S. cerevisiae deletion strains, locus YHR200W, strain rpn10, active compounds read low",1.01
same,normalized growth,"S. cerevisiae deletion strains, locus YIL066C, strain RNR3, active compounds read low",1.02
same,normalized growth,"S. cerevisiae deletion strains, locus YIL073C, strain SPO22, active compounds read low",1.06
same,normalized growth,"S. cerevisiae deletion strains, locus YIL125W, strain kgd1, active compounds read low",1.02
same,normalized growth,"S. cerevisiae deletion strains, locus YIR030C, strain dcg1, active compounds read low",1.01
same,normalized growth,"S. cerevisiae deletion strains, locus YJL095W, strain BCK1, active compounds read low",1
same,normalized growth,"S. cerevisiae deletion strains, locus YJL134W, strain LCB3, active compounds read low",1.01
same,normalized growth,"S. cerevisiae deletion strains, locus YJL168C, strain set2, active compounds read low",1.01
same,normalized growth,"S. cerevisiae deletion strains, locus YJL187C, strain SWE1 (second series), active compounds read low",0.996
same,normalized growth,[9],0.999
same,normalized growth,[10],1
same,normalized growth,"S. cerevisiae deletion strains, locus YKL009W, strain mrt4, active compounds read low",1.03
same,normalized growth,"S. cerevisiae deletion strains, locus YKL068W, active compounds read low",1.01
same,normalized growth,"S. cerevisiae deletion strains, locus YKL085W, strain MDH1 (second series), active compounds read low",1.02
same,normalized growth,"S. cerevisiae deletion strains, locus YKL085W, strain MDH1, active compounds read low",1.02
same,normalized growth,"S. cerevisiae deletion strains, locus YKL190W, strain CNB1, active compounds read low",1.01
same,normalized growth,"S. cerevisiae deletion strains, locus YKR001C, strain vps1, active compounds read low",1.01
same,normalized growth,[11],1.09
same,normalized growth,"S. cerevisiae deletion strains, locus YLR058C, strain SHM2, active compounds read low",1.01
same,normalized growth,"S. cerevisiae deletion strains, locus YLR102C, strain apc9, active compounds read low",1.01
same,normalized growth,[12],1.09
same,normalized growth,"S. cerevisiae deletion strains, locus YLR268W, strain sec22, active compounds read low",0.99
same,normalized growth,"S. cerevisiae deletion strains, locus YLR330W, strain CHS5, active compounds read low",1.01
same,normalized growth,"S. cerevisiae deletion strains, locus YLR342W, strain FKS1 (second series), active compounds read low",1.05
same,normalized growth,"S. cerevisiae deletion strains, locus YLR371W, strain rom2, active compounds read low",1.01
same,normalized growth,"S. cerevisiae deletion strains, locus YLR418C, strain cdc73, active compounds read low",0.945
same,normalized growth,"S. cerevisiae deletion strains, locus YML016C, strain PPZ1, active compounds read low",1.01
same,normalized growth,"S. cerevisiae deletion strains, locus YML032C, strain rad52, active compounds read low",1.03
same,normalized growth,"S. cerevisiae deletion strains, locus YML124C, strain tub3, active compounds read low",1.01
same,normalized growth,"S. cerevisiae deletion strains, locus YMR078C, strain ctf18, active compounds read low",1.02
same,normalized growth,"S. cerevisiae deletion strains, locus YMR223W, strain ubp8, active compounds read low",1.01
same,normalized growth,[13],0.996
same,normalized growth,[14],0.966
same,normalized growth,"S. cerevisiae deletion strains, locus YNL067W, strain RPL9B, active compounds read low",0.992
same,normalized growth,"S. cerevisiae deletion strains, locus YNL128W, strain TEP1, active compounds read low",1
same,normalized growth,[15],0.977
same,normalized growth,"S. cerevisiae deletion strains, locus YNL233W, strain BNI4, active compounds read low",0.977
same,normalized growth,"S. cerevisiae deletion strains, locus YNL250W, strain rad50, active compounds read low",1.01
same,normalized growth,"S. cerevisiae deletion strains, locus YNL271C, strain bni1, active compounds read low",1.01
same,normalized growth,"S. cerevisiae deletion strains, locus YNL298W, strain CLA4, active compounds read low",1.02
same,normalized growth,"S. cerevisiae deletion strains, locus YNL307C, strain MCK1, active compounds read low",1.03
same,normalized growth,[16],1.02
same,normalized growth,"S. cerevisiae deletion strains, locus YNR052C, strain pop2, active compounds read low",1.01
same,normalized growth,"S. cerevisiae deletion strains, locus YOL006C, strain TOP1, active compounds read low",1.01
same,normalized growth,"S. cerevisiae deletion strains, locus YOL012C, strain htz1",0.97
same,normalized growth,"S. cerevisiae deletion strains, locus YOL147C, strain pex11, active compounds read low",1.01
same,normalized growth,"S. cerevisiae deletion strains, locus YOR061W, strain CKA2, active compounds read low",1.02
same,normalized growth,"S. cerevisiae deletion strains, locus YOR069W, strain VPS5, active compounds read low",1.01
same,normalized growth,"S. cerevisiae deletion strains, locus YOR136W, strain idh2, active compounds read low",1.02
same,normalized growth,"S. cerevisiae deletion strains, locus YOR144C, strain elg1, active compounds read low",1.01
same,normalized growth,"S. cerevisiae deletion strains, locus YOR184W, strain ser1, active compounds read low",1.04
same,normalized growth,"S. cerevisiae deletion strains, locus YOR316C, strain cot1, active compounds read low",1.01
same,normalized growth,[17],0.984
same,normalized growth,[18],1.01
same,normalized growth,"S. cerevisiae deletion strains, locus YPR119W, strain clb2, active compounds read low",1.01
same,normalized growth,"S. cerevisiae deletion strains, locus YPR141C, strain kar3, active compounds read low",1.03
same,normalized growth,"S. cerevisiae deletion strains, locus YPR163C, strain tif3, active compounds read low",1.01
same,normalized growth,"S. cerevisiae deletion strains, locus YPR167C, strain met16, active compounds read low",1.01
same,normalized growth,"S. cerevisiae deletion strains, strain wtn01, active compounds read low",0.992
same,normalized growth,"S. cerevisiae strains, strain wild type, active compounds read low",1.01
